PLAP activator: activators of human placental alkaline phosphatase | P05187 | purified PLAP enzyme, luminescent substrate read-out; active compounds read high | activation fold at 20 µM | 96,000 tested, 1.2% active; in the data active = activation fold above about 2
Cav32 inh: human Cav3.2 channel inhibition, primary screen. O95180. Cav3.2-expressing cells, Fluo-4 calcium fluorescence FDSS; active compounds read low. B-score at 10 µM. 100,000 tested, 4% active;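 active = single-dose well whose peak fluorescence ratio is a statistical outlier from its plate by either plate-standardised score or position-corrected B-score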
M1 agonist: agonists of M1 muscarinic receptor; 64,000 tested, 3% active; CHO-M1 cells, Fluo-4 calcium fluorescence, agonist mode; active compounds read high; AID 626; B-score at 10 µM;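 active = fluorescence rise, raw or as B-score row- and column-corrected plate score, outside the 99.7% band of its plate's samples, either direction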
M1 antag: blocks the rat M1 muscarinic receptor response to acetylcholine; P08482; 64,000 tested, 3.4% active; CHO-M1 cells, Fluo-4 calcium, ACh EC80 antagonist mode; active compounds read low; AID 628; B-score at 10 µM;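 active = calcium fluorescence response, raw or row-and-column corrected B-score, differing from the plate sample mean either way at a set confidence level, mostly lower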
Target sequence (P08482 whole entry, looked up): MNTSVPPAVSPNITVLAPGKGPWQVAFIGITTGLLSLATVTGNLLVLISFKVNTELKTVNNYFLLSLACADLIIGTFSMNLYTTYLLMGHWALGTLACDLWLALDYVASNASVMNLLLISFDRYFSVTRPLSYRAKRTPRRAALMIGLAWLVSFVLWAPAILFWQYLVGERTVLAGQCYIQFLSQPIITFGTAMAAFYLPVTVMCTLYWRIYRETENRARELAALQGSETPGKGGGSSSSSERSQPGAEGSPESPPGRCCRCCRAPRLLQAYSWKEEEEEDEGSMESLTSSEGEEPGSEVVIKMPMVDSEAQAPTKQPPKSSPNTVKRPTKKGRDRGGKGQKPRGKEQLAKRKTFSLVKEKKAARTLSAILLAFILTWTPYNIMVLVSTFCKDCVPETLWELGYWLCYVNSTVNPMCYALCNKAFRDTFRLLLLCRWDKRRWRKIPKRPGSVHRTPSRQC
M1 agonist conf: confirmation of rat M1 muscarinic receptor agonists | fluorescence change (max-min) at 10 µM | 1,700 tested, 19% active | CHO-M1 cells, Fluo-4 calcium fluorescence, agonist mode; actives lie on both sides | shares compounds with M1 agonist | AID 1488;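 active = fluorescence change differs from the solvent-only DMSO control mean at a set confidence level in both duplicate runs; inconclusive = differs from solvent-only control mean in just one of two runs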;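 note: an EC20 dose of acetylcholine follows compound addition during the same imaging run; raw fluorescence intensity difference in instrument units with no normalization to controls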
M4 agonist ctr: counter-screen for M1 agonists: activity at rat M4 receptor; shares compounds with M1 agonist; CHO M4/Gqi5 cells, Fluo-4 calcium fluorescence, agonist mode; actives lie on both sides; fluorescence change (max-min) at 10 µM; 1,700 tested, 9% active; AID 1741;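 active = fluorescence change differing from the plate's solvent-only control wells at 99.7% confidence in both duplicates, whether higher or lower; inconclusive = differs from solvent controls in only one of two duplicates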
The depositor's hits bear a star; ? = inconclusive; / = no result shown. An excerpt weighted towards active compounds, which were near 7.6% of everything screened.

SMILES	PLAP activator	Cav32 inh	M1 agonist	M1 antag	M1 agonist conf	M4 agonist ctr
CCN(CC)S(=O)(=O)c1ccc2oc(SCC3CN=C(c4ccc(OC)cc4)S3)nc2c1 (stereo not drawn)	1.5	-1.5	8.1*	-0.81	-32*	?
CCCn1c(SCC(N)=O)nc2c(c1=O)C1(CCCC1)Cc1ccccc1-2	0.8	/	0.2	0.38	/	/
CN1CCc2nc(SCC(=O)Nc3ccc(F)cc3)c(C#N)cc2C1	0.9	0.34	0.15	0.13	/	/
O=C(NCc1cccs1)c1csc2ccccc12	0.8	-3.3	0.68	-0.31	/	/
CCOC(=O)c1c(-c2ccccc2)nnn1-c1nc(OCC)nc(N2CCCCC2)n1	1.4	-7.6*	6.6*	-1.9	-29*	?
O=C(Nc1nc2n(n1)C(c1ccccc1)C=C(c1ccccc1)N2)c1ccco1 (stereo not drawn)	2.9*	-2.5	19*	-0.31	44	26
Cc1cc(C)cc(NS(=O)(=O)c2ccc3oc(=O)ccc3c2)c1	1.4	-1.3	/	/	/	/
CCOC(=O)CNC(=O)CSc1nc(N)cc(N)n1	0.9	-0.16	-0.53	0.093	/	/
CCCc1nnc(NC(=O)CCC(=O)N2CCN(CCOc3ccc(C)cc3)CC2)s1	1.5	-1.8	20*	-1.6	-7.2	-35
Cc1ccc(O)c(NC(=O)c2cccc(NC(=O)c3ccco3)c2)c1	1.1	-0.083	2.6*	0.68	-26*	-53
O=C(Oc1c(Br)cc(C(=S)N2CCOCC2)cc1Br)c1ccc(Cl)cc1	0.9	0.66	/	/	/	/
CCOC(=O)N1CCC(NCCNC(=O)c2ccc(Cl)cc2)CC1	1	0.76	18*	-0.87	115*	1.4
c1ccc(-c2nnc(SCc3cn4ccsc4n3)o2)cc1	1	0.81	39*	-0.42	-13	-40
CCOC(=O)c1cnc2ccc(Br)cc2c1NCCO	0.9	0.14	0.41	-0.017	/	/
COc1ccccc1NC(=O)CN1CCC(n2c(C)nc3cc(F)ccc32)CC1	1.8	1.2	-2.6*	-0.09	?	-58
O=C(c1cc(-c2ccncc2)nc2ccccc12)N1CCN(c2ccccn2)CC1	1.2	-2.1	1.6	-0.34	/	/
Cc1ccc(OCC(=O)Nc2ccc(-c3nc4ncccc4o3)cc2)c(C)c1	1.4	0.77	3.3*	-1.2	?	-49
CC(C)CC(NC(=O)C(COC(C)(C)C)NC(=O)C(Cc1ccc(O)cc1)NC(=O)C(CO)NC(=O)C(Cc1c[nH]c2ccccc12)NC(=O)C(Cc1cnc[nH]1)NC(=O)C1CCC(=O)N1)C(=O)N[C@@H](CCCN=C(N)N)C(=O)N1CCCC1C(=O)NNC(N)=O (stereo partly drawn)	/	0.12	/	/	/	/
Cc1ccc2c(c1)nnn2C1CCN(CC(=O)Nc2ccccc2N2CCOCC2)CC1	1.5	-0.85	2.9*	-0.047	-12	-5.7
CCC(=O)NCCc1nc2ccccc2n1Cc1ccc(C)cc1	1.1	/	/	/	/	/
COc1cccc(N2CCN(c3ncnc4c3[nH]c3ccccc34)CC2C)c1 (stereo not drawn)	/	-5.9*	11*	-3.4*	?	-52
O=C(O)C1=C[C@@H](c2ccc(Br)cc2)C[C@@H](OCCCCO)O1	/	1.6	/	/	/	/
CCOc1nc(Nc2ccc(OC)c(Cl)c2)nc(N2CCN(c3ccc(OC)cc3)CC2)n1	1.4	-0.92	/	/	/	/
O=C(C1CCN(S(=O)(=O)c2cccc3nsnc23)CC1)N1CC=C(c2ccccc2)CC1	1.5	/	7.5*	-1.3	-9.8	-32
COc1ccc(-n2c(C)cc(C(=O)COC(=O)Cn3cnc4ccccc43)c2C)cc1	1	-2.2	5.5*	-3.4*	?	-37
SMILES	PLAP activator	Cav32 inh	M1 agonist	M1 antag	M1 agonist conf	M4 agonist ctr
CCOC(=O)c1nc(N2CCN(C(=O)OCC)CC2)c2c3c(sc2n1)CCCC3	1.4	0.1	9.2*	-0.45	?	-63
COc1cc(SC)ccc1C(=O)Nc1ccc2c(c1)CCN2S(C)(=O)=O	0.9	1.4	-0.2	-0.64	/	/
c1ccc(C2=Nn3c(nnc3-c3ccncc3)SC2)cc1	0.9	0.79	0.77	0.96	/	/
CCOC(=O)c1sc(=S)n(CC)c1N	0.9	0.48	-0.86	0.029	/	/
COc1ccc(S(=O)(=O)Nc2ccc(F)c(Cl)c2)cc1OC	1.3	-3.3	-1.4	-1.2	/	/
Cn1c(CCNC(=O)c2ccco2)nc2cc(NS(=O)(=O)c3ccccc3)ccc21	1	0.36	32*	-0.15	?	-68
CN1CCN(/C=N/c2c(C#N)cnn2Cc2ccccc2)CC1	1	-0.064	-0.19	-0.54	/	/
CC(=O)c1c(C)nn(CC(O)Cn2c3c(c4cc(C)ccc42)CCCC3=O)c1C (stereo not drawn)	1.8	-0.14	5.2*	0.39	-42*	-82
COc1ccc(OC)c2[nH]c(=O)c(CCNC(=O)c3cc4ccccc4o3)cc12	1.5	-1.8	2.5*	-1.1	-6.8	-22
Cc1cccc(OCc2nnc(SCC(=O)Nc3sc(C)c(C)c3C#N)n2C)c1	1	-0.087	-0.011	0.56	/	/
COc1ccc(-n2c(N)c(Br)c(=O)[nH]c2=O)cc1	1.1	-0.15	0.42	0.9	/	/
Cc1sc(NC(=O)CSc2nnc(COc3ccccc3)n2C)c(C#N)c1C	1	-0.73	2.4*	-0.17	?	-51
Cc1ccc(NC(=O)CCSc2nnnn2-c2ccc3c(c2)OCO3)cc1C	1.2	-5.1*	-2.7*	-0.17	-5.8	-19
Cc1onc(-c2ccccc2Cl)c1C(=O)N/N=C(\N)COc1ccc(Cl)cc1	1.3	/	/	/	/	/
COC(=O)c1cccc(NC(=O)CSc2nnc(COc3ccc(C#N)cc3)n2-c2ccccc2)c1	0.9	0.97	3.6*	-0.11	?	-49
O=C(Nc1cccnc1)C1CCCN(S(=O)(=O)c2cccc3nsnc23)C1 (stereo not drawn)	1.1	1	-0.77	-0.15	/	/
CC(=O)Nc1nc2n(n1)C(c1ccc(F)cc1)C=C(c1ccccc1)N2 (stereo not drawn)	1.1	-0.52	7.6*	-0.31	119*	93*
COc1ccc(NC(=O)c2ccco2)cc1N	1.2	-0.61	-0.35	0.83	/	/
CCOn1c(=O)c(-c2cc3ccccc3o2)[n+]([O-])c2ccccc21	0.9	-0.67	23*	-0.14	23	-13
CCCCn1c(SCC(=O)N2CCC(C)CC2)nc2ccsc2c1=O	1.4	-1.3	/	/	/	/
O=C(NCCCN1CCCC1=O)NC12CC3CC(CC(C3)C1)C2	1.1	0.0094	5.7*	0.13	3	-4.4
COCCn1nnnc1C(c1ccc(Cl)cc1)N1CCSCC1 (stereo not drawn)	1.4	-0.69	/	/	/	/
COc1ccccc1CN(Cc1nc2ccccc2c(=O)[nH]1)S(=O)(=O)c1ccc(C)cc1	1.5	0.012	/	/	/	/
Cc1cccc(N2C(=O)CC(Sc3nc(-c4ccccc4)c4cc(Cl)ccc4n3)C2=O)c1 (stereo not drawn)	0.8	-2	/	/	/	/
O=C(c1ccncc1)c1ccc(N2CCN(C3CC(=O)N(Cc4ccccc4)C3=O)CC2)cc1 (stereo not drawn)	1.5	0.61	20*	-2.3*	-25*	-49
COC(=O)c1ccc(C(=O)OC)c(NC(=O)COC(=O)C23CC4CC(CC(O)(C4)C2)C3)c1	1.5	1.5	5.3*	-1.7	-6.2	-22
Cc1cc(-c2ccco2)c(C#N)c2nc3ccccc3n12	1	-0.69	11*	0.35	?	15
COc1ccc(Cl)cc1NC(=O)CCN1CCN(c2ccccc2C)CC1	1	0.75	0.069	0.18	/	/
Cc1csc(SCC(=O)Nc2cc(C(C)(C)C)nn2-c2ccccc2)n1	1.7	-2.8	2.5*	-1	?	-48
CCOC(=O)c1ccc(-n2c(=S)sc3c(=O)[nH]c(C)nc32)cc1	0.9	-0.071	-0.41	0.94	/	/

Screens: PubChem, several laboratories
